Screening results from PubChem.
DAX1 inh-1 = DAX1 (NR0B1) inhibitors, primary screen, cell-based, HEK293, Gal4-DAX1, luciferase luminescence; Nuclear receptor subfamily 0 group B member 1 (Homo sapiens), P51843; HEK293 Gal4-DAX1 luciferase reporter; inhibition, % at 6.75 µM; 340,000 tested, 0.99% active; AID 504766, 2011;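 active means inhibition above the mean over all tested compounds plus 3 SD, cut at about 4.2% in these data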;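 further: 0% = DAX1-transfected cells with DMSO and 100% = empty-vector control cells with DMSO; inhibition shows as a rise in luminescence from relieved DAX1 repression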
Target sequence (P51843 207-470 limits assumed): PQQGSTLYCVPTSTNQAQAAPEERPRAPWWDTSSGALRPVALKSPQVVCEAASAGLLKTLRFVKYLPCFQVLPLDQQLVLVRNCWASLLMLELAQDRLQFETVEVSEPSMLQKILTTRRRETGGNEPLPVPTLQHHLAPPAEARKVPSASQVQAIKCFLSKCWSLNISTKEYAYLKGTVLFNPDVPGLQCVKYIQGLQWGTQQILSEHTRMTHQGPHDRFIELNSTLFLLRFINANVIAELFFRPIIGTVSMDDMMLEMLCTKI
ssDAF12 agonist = S. stercoralis DAF-12 nuclear receptor activators, primary screen, cell-based, luminescence, HEK293, GRIP1 co-expression, lit1-tk-luc; AID 652126, 2013; activation, % at 6.8 µM; 370,000 tested, 1% active; Nuclear hormone receptor DAF-12 (Strongyloides stercoralis); HEK293 ssDAF-12/GRIP1 lit1-tk-luc reporter; % of 3 µM dafachronic acid response;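 active means activation above the mean over all tested compounds plus 3 SD, cut at about 0.9% in these data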;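 further: 0% = DMSO-only wells and 100% = 3 µM delta7-dafachronic acid wells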
hcDAF-12 act = H. contortus DAF-12 nuclear receptor activators, primary screen, cell-based, luminescence, HEK293, lit1-tk-luc reporter; HEK293 hcDAF-12 lit1-tk-luc reporter; 0% DMSO, 100% Δ7-dafachronic acid; 370,000 tested, 1.4% active; activation, % at 6.8 µM;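 active means activation above the mean of all tested compounds plus 3 SD, cut at about 5.5% in these data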;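 further: 100% = response to 3 µM Δ7-dafachronic acid high control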
DAX1 inh-2 = DAX1 (NR0B1) inhibitors on StAR promoter, primary screen, cell-based, luminescence, SF-1 (NR5A1), full-length DAX-1; inhibition, % at 6.8 µM; HEK293T StAR-luciferase reporter, SF-1/DAX-1 repression relief; 370,000 tested, 1.1% active;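 active means inhibition above the mean over all tested compounds plus 3 SD, cut at about 3.6% in these data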;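 further: 0% = DAX-1 cells with DMSO and 100% = cells lacking DAX-1 with DMSO; higher inhibition means more luminescence from relief of DAX-1 repression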
AHR activator = AHR activators, primary screen, cell-based, luminescence, luciferase reporter, human; activation, % at 5 µM; AHR-responsive luciferase reporter cells; AID 2796, 2010; 320,000 tested, 2.5% active; in the data active means activation above about 47%;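 further: 0% = vehicle wells and 100% = reference agonist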
hgDAF12 agonist = H. glycines DAF-12 receptor agonists, primary screen, cell-based, luminescence, HEK293, GAL4 fusion, UAS-luciferase; AID 687014, 2013; HEK293 GAL4-hgDAF12 UAS-luciferase reporter, agonist luminescence; normalized to butyrate control; 370,000 tested, 1.8% active; activation, % at 6.8 µM;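 active means activation above a cutoff set at the mean of all screened compounds plus 3 SD, cut at about 10% in these data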;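 further: 0% = DMSO wells and 100% = sodium butyrate wells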
* hit, by the source's call; / = no result shown. Rows were chosen to be rich in hits. Some 5.7% of all compounds tested hit in one or more screens of this group.

SMILES	DAX1 inh-1	ssDAF12 agonist	hcDAF-12 act	DAX1 inh-2	AHR activator	hgDAF12 agonist
CN(C)c1c(F)cc(C(=O)NCc2ccccc2)cc1F	4.3*	-2	-1	0	0	0
O=C(CCS(=O)(=O)c1ccccc1)Nc1nc2cc3c(cc2s1)OCO3	4.9*	-1	1	0	30	-1
CN(Cc1c(F)cccc1Cl)C(=O)CCc1c[nH]c2ccccc12	6.2*	-1	0	0	2	1
COc1cc2c(ccc3cc(OC)c(OC)c(O)c32)cc1O	2	-2	-1	-2	0	-3
COc1cccc2c1OC1(CCN(C(C)C)CC1)N1N=C(c3cccnc3)CC21 (configuration not stated)	6.8*	-1	1	0	4	8
O=c1c2sc(-c3ccccc3)cc2nc2n1CCC2	-1	0.9*	5.8*	4.3*	-22	13*
O=C(COc1ccc(Cl)cc1)NNC(=O)CSc1nncs1	1	-1	0	2	0	-1
O=C(Nc1cc(NC(=O)c2ccccc2F)ccc1Cl)c1ccccc1	-1	-1	0	0	79*	-2
CCOC(=O)CC(=O)CSc1nc2nc(C)cc(C)n2n1	0	-1	-2	0	0	-1
Cc1ccc2[nH]c(-c3cccc(F)c3)cc(=O)c2c1	2	1	5	2	50*	2
COc1cccc(-c2csc(NC(=O)Nc3ccccc3)n2)c1	0	-2	-4	-1	-3	-4
COc1ccc(OC)c2sc(NC(=O)c3cccc(N4C(=O)CCC4=O)c3)nc12	4.5*	-1	1	1	36	6
COc1ccccc1/C=C/C(=O)OCC(=O)NCc1ccc2c(c1)OCO2	0	-2	1	1	0	3
CC1(C)CC(=O)C2=C(C1)Nc1cc(Cl)ccc1S2	1	-2	-1	0	53*	0
Cc1c(/N=C/c2ccco2)n(Cc2ccccc2)c2ccccc12	1	-1	0	0	1	-1
CC(C)(C)c1ccc(/C=C/C(=O)N2CCCCC2)cc1	4	0	3	3.7*	/	11*
O=C(NCCC1=CCCCC1)NC12CC3CC(CC(C3)C1)C2	0	0	5	3.7*	17	5
Cc1cc(C)c(C(N)=O)c(SCC(=O)c2cc(C)c(C)cc2C)n1	-1	-2	-3	0	20	0
CC(=O)c1ccc(NC(=O)C2=CC(c3ccc4c(c3)OCO4)=NS(=O)(=O)N2C)cc1	1	-1	-1	-1	8	-1
CCc1ccccc1NC(=O)c1cc2sccc2n1C	1	-1	0	0	64*	6
CCCC(=O)Oc1ccc(C2NC(=O)c3ccccc3O2)cc1 (configuration not stated)	2	0	-2	0	56*	0
COc1ccc(S(=O)(=O)NC(C)C(=O)NCc2cccnc2)cc1OC (configuration not stated)	4.5*	-1	-3	0	-1	-3
O=C1CCC(OCc2ccccc2)CCN1CC[C@@H](Sc1ccccc1)c1ccccc1 (some centres not stated)	/	-2	-1	-1	/	-1
NC(=O)CC(NC(=O)Cc1ccc(Br)cc1)c1ccc(N2CCN(c3ccc(F)cc3)CC2)c([N+](=O)[O-])c1 (configuration not stated)	-1	-2	-2	-1	0	-1
O=C(CNc1ccc(C(F)(F)F)cc1[N+](=O)[O-])OCC(=O)c1ccccc1	1	-1	0	0	42	-1
SMILES	DAX1 inh-1	ssDAF12 agonist	hcDAF-12 act	DAX1 inh-2	AHR activator	hgDAF12 agonist
C/C(CCc1ccco1)=N\NC(=O)CNc1c(Br)cc(Br)cc1Br	6.8*	-1	0	0	6	2
CCOC(=O)C1CCN(S(=O)(=O)c2c(C)n(C)c(=O)n(C)c2=O)CC1	4	-1	0	1	2	-2
C/C(=N/NC(=O)c1ccc(Br)o1)C(C)C	1	-1	2	2	16	11*
CC(=O)c1ccccc1NS(=O)(=O)c1ccccc1Cl	0	-1	-2	0	-1	12*
COc1ccc(OC)c(/C=N/NC(=O)CNC(=O)c2cccc3ccccc23)c1	-1	-1	-3	-1	23	1
COc1ccc(N2CCN(C(=O)Cn3cnc4c(cnn4-c4ccc(C)cc4)c3=O)CC2)cc1	-1	-2	-2	-1	3	-1
Fc1ccc(COc2ccc(C(=S)N3CCCC3)cc2)cc1	4.3*	0	1	2	10	6
CC(=O)Nc1ccc(S(=O)(=O)NC2=C(N3CCN(c4ccc(F)cc4)CC3)C(=O)c3ccccc3C2=O)cc1	-1	-1	-1	-1	85*	-3
COc1ccccc1C(=O)NCC(=O)Nc1ccc2c(c1)CCC2	1	0	0	3	70*	10
CC(=O)Oc1ccc2c(=O)c(Oc3ccccc3[N+](=O)[O-])coc2c1	0	-2	-1	-1	6	-4
CCN(CC)S(=O)(=O)c1ccc2nc(NC(=O)c3cccs3)sc2c1	0	-1	5	0	72*	2
COc1ccc(C(=O)Nc2ccnn2C2CCN(Cc3ccc4nonc4c3)CC2)cc1	0	-1	-3	-1	-6	-4
COc1ccc2[nH]c(=O)cc(C(=O)O)c2c1	1	-2	-1	0	2	1
COc1ccc(/C=C2\CCCC3C2=NN(C(=O)COC(=O)CNC(=O)c2ccccc2)C3c2ccc(OC)cc2)cc1 (configuration not stated)	-2	-1	0	1	-4	0
O=C(Nc1ccc(NC(=O)c2ccccc2O)cc1)Nc1ccc(F)cc1F	0	1.6*	-1	0	-3	0
Cn1c(SCc2ccccc2)nc2c1c(=O)[nH]c(=O)n2C	-1	-1	-2	0	4	-1
Cc1csc(Sc2ccc(C(=O)OCC(=O)Nc3ccc(F)cc3[N+](=O)[O-])cc2[N+](=O)[O-])n1	6.5*	0	2	0	6	1
COC(=O)N/N=C/c1ccc(OCCSc2ccc(Cl)cc2)c(OC)c1	0	-2	-2	-1	10	3
COCc1c(C(=O)N2CCN(Cc3c(F)cccc3Cl)CC2)oc2ccccc12	-1	-2	-3	0	-1	-3
Cc1cc(NC(=O)CSc2nnc(Cc3ccccc3)o2)no1	5.1*	-1	-1	0	-2	0
